Experimental data reported in PubChem BioAssay AID485313 (National Center for Advancing Translational Sciences (NCATS), 2010).
Screen size: about 320,000 compounds; about 7,600 (2.4%) were called active. Not shown: some 3% with an inconclusive outcome. This is one part of a sample in which actives are shown more often than they occur. Unmarked numbers belong to inactive results. Calls come from the whole dose curve; as a rule, active = well fitted activation curve with a large enough effect; inconclusive = small, poorly fitted or top-dose-only effect; inactive = no such curve, though single readings can be large or run the other way.

assay: qHTS Assay for NPC1 Promoter Activators; conditions: Huh7 NPC1 promoter luciferase reporter, 24 h; series mostly up to 9.22 µM; activation: at the top concentration; note: nearly all actives have a fitted effect of over 60% in size; for activation: % of control where 0% means no effect
Description: NIH Chemical Genomics Center [NCGC] NIH Molecular Libraries Probe Production centers Network [MLPCN] MLPCN Grant: MH089375-01A1 Assay Submitter (PI): Yiannis A. Ioannou NCGC Assay Overview: Niemann Pick Type C (NPC) is a rare neurodegenerative lipidosis that is characterized by lipid storage in the endosomal/lysosomal system. Treatment modalities for this devastating disease are currently non-existent due to the severe obstacles associated with accessing the central nervous system with proteins or genes. The majority of mutations causing NPC disease are missense mutations that are distributed throughout the length of the NPC1 protein, with the most prevalent being the I1061T allele. Although NPC1 mutant proteins may be functional, they are typically trapped in the ER due to misfolding. […] We have developed and optimized a cell based luciferase reporter assay in 1536 well format for the identification of up-regulators of the mutant NPC1 promoter.
The NPC1 promoter is cloned in front of the luciferase reporter gene, therefore NPC promoter activation results in luciferase expression. Frozen stock of the NPC1 promoter transfected Huh7 cells were obtained from the laboratory of Dr. Yiannis Ioannou (The Mount Sinai School of Medicine, New York, NY). Cells were propagated and maintained at NCGC in medium containing RPMI-1640 supplemented with 10% FBS, 2mM L-glutamine, and 50ug/ml penicillin/streptomycin. Cells were harvested in and plated for assays in OP-MEM I reduced-serum medium supplemented with 10% FBS. The Amplite luciferase reporter gene assay kit was purchased from ABD Bioquest and prepared/stored according to manufacturers recommendations. qHTS Assay Setup: 1.#Dispensed 5ul of Huh7 cells stably expressing NPC1-luciferase at a density of 1500 cells per well 1536-well plates. 2.#Incubate cells at 37C, 5% CO2, and 95% humidity for 2 hours. 3.#Transferred 23nl per well of compound in DMSO solution. 4.#Incubated at 37C, 5% CO2, and 95% humidity for 24 hours. 5.#Dispensed 3ul per well of Amplite reagent(ABD Bioquest) per well. 6.#Incubate at ambient for 10 minutes. 7.#Read using the luminescence protocol on the ViewLux plate reader (Perkin Elmer).
Potency is the fitted concentration of half-maximal effect.

SMILES	activation	Potency
CC(C)(C)OC(=O)NCCCCCNC(=O)c1[nH]cnc1C(=O)Nc1nccs1	9.24%	–
CCN(CC)CCCNC(=O)COc1ccc2oc3c(c2c1)CCCC3	-11.7%	–
CC(NC(=O)Nc1ccc2c(c1)OCO2)c1ccncc1 (configuration not stated)	0.67%	–
C/C(=N\Nc1nc(Nc2ccccc2)nc(N2CCOCC2)n1)c1cccs1	-1.07%	–
COc1ccc2cc(C(=O)O)n(CC(=O)c3ccccc3)c2c1	-1.96%	–
COc1ccc(C(=O)OC(C)C(=O)NC2CCCC2)cc1S(=O)(=O)N1CCOCC1 (configuration not stated)	-1.48%	–
Cc1c(CCC(=O)O)c(=O)oc2cc3occ(-c4ccccc4)c3cc12	-1.45%	–
CCc1ccc(OCC(=O)OC(C)C(=O)NC2CC2)cc1 (configuration not stated)	-4.04%	–
Cc1cc(C)cc(NC(=O)N2CCCCCCC2)c1	-2.27%	–
CN1C(=O)c2ccc(NC(=O)C3CCCCC3)cc2C1=O	6.75%	–
CC(C)c1ccc(S(=O)(=O)N2CCN(C(C)C(=O)NC3CCCC3)CC2)cc1 (configuration not stated)	4.65%	–
CC1CC(=O)Nc2ccccc2N1C(=O)COc1ccc2cc(Br)ccc2c1 (configuration not stated)	-2.87%	–
CCc1ccccc1NC(=O)[C@@H]1CCC(=O)N1C1OC(=O)c2c1ccc(OC)c2OC (some centres not stated)	-0.58%	–
c1ccc(Nc2nc(-c3ccncc3)cs2)nc1	–	2.24 µM (active)
COc1ccc(C(=O)/C=C/c2ccc(OC3CSC3)cc2)cc1	-2.72%	–
CCCCc1ccc(NS(=O)(=O)c2cccc(C(=O)N3CCCN(C)CC3)c2)cc1	-2.91%	–
O=C(COC(=O)Cc1ccc(Br)cc1)Nc1ccc(N2CCOCC2)cc1	-1.47%	–
O=C(N/N=C/c1ccc([N+](=O)[O-])cc1)c1c[nH]c2ccccc12	26.5%	–
O=C(NCCC1=CCCCC1)C1CCN(Cc2cnn(-c3ccccc3)c2-n2cccc2)CC1	0.318%	–
CN(C(=O)CSc1nnc(C2CC2)n1C)C1CCCc2ccccc21 (configuration not stated)	-0.553%	–
O=C(NCc1cccs1)c1ccc2c(c1)ncn2C1CCCC1	–	3.55 µM (active)
Cn1nccc1NS(=O)(=O)c1ccc(F)cc1	–	0.0003 µM (active)
O=C(CSc1nnc(-c2ccc([N+](=O)[O-])cc2)o1)Nc1ccccn1	–	0.708 µM (active)
COc1ccc(NC(=O)c2ccc(C#CC(C)(C)O)cc2)cc1	8.18%	–

SMILES	activation	Potency
N#Cc1c(NC(=O)C2CCCO2)sc2c1CCCCC2 (configuration not stated)	–	3.55 µM (active)
COCCN(Cc1ccccc1)C(=O)Cc1ccc(S(=O)(=O)N2CCOCC2)s1	-0.21%	–
O=C(CSc1nc2ccccc2[nH]1)c1cccs1	–	1.26 µM (active)
Cc1nc(N)sc1N=Nc1c(C)n(C)n(-c2ccccc2)c1=O	0.337%	–
Cc1cccc(NC(=O)CSCC(=O)Nc2nnc(C3CC3)s2)c1	-1.19%	–
NS(=O)(=O)c1ccccc1NC(=O)c1c(O)c2ccccc2[nH]c1=O	–	0.562 µM (active)
Cc1ccc(NC(=O)CCNC(=O)c2ccc([N+](=O)[O-])cc2)cc1S(=O)(=O)N1CCOCC1	-0.724%	–
Nc1nc(SCC(=O)Nc2ccc(Cl)c([N+](=O)[O-])c2)n[nH]1	-0.898%	–
Cc1ccc(-c2nc(-c3ccncc3)no2)c(C)c1	–	3.16 µM (active)
CCCc1cc(-c2nc(-c3ccc(C)cc3)cs2)ccn1	1.46%	–
O=C(CNC(=O)c1ccccc1Br)NNC(=O)c1cccs1	-6.99%	–
COc1ccccc1NC(=O)CSc1nnc(CNC(=O)c2ccccc2F)o1	0.97%	–
O=C(COC(=O)c1ccc(N2CCCC2=O)cc1)c1ccc(OC(F)F)cc1	1.32%	–
O=C(Nc1ccc(NC(=O)c2cccs2)cc1)c1ccc2ccccc2c1	0.298%	–
Cc1ccc(NC(=O)COC(=O)CN2CCCCCC2=O)c(C)c1	-4.74%	–
O=C(CCc1ccccc1Cl)Nc1ccc(S(=O)(=O)Nc2nccs2)cc1	0.222%	–
O=C(Nc1sc2c(c1C(=O)O)CCC2)c1ccccc1F	6.62%	–
O=C(Nc1ccc(C2CC2(Cl)Cl)cc1)c1cccc([N+](=O)[O-])c1 (configuration not stated)	–	2 µM (active)
C/C(=N\Nc1ccc(S(N)(=O)=O)cc1[N+](=O)[O-])c1cccs1	1.42%	–
Brc1ccc(-c2noc(-c3ccccc3)n2)o1	–	2.24 µM (active)
Cc1ccc(S(=O)(=O)N2CCCCC2)cc1C(=O)N1CCN(CCO)CC1	-1.62%	–
O=C(NCc1ccccc1CN1CCCC1)C1CCN(S(=O)(=O)c2ccc(Cl)cc2)CC1	-1.28%	–
CC(=NCc1ccco1)C1=C(O)c2ccccc2C1=O	8.33%	–
CN(CC(=O)Nc1c(Cl)cccc1Cl)C(=O)CC1OC(=O)c2ccccc21 (configuration not stated)	-3.28%	–

SMILES	activation	Potency
NC(=O)NCCCC(=O)O	2.96%	–
Cc1ccc(S(=O)(=O)N(C)C)cc1NC(=O)c1ccc(-n2cncn2)c([N+](=O)[O-])c1	-1.61%	–
Cc1ccc(OCC(=O)Nc2nnc(-c3ccco3)s2)cc1	-2.26%	–
Cc1ccc(S(=O)(=O)Nc2nc(CN3CCOCC3)nc3sc(C)c(C)c23)cc1	-3.18%	–
CC(=O)Nc1ccc(NC(=S)NC(=O)/C=C/c2ccccc2)cc1	-7.81%	–
C=CCN1C(=O)C(Cc2cccc(Cl)c2)S/C1=N/N=C/c1ccco1 (configuration not stated)	-2.22%	–
CC1(C)O[C@@H]2[C@H](O1)[C@@H](COS(=O)(=O)O)O[C@H]2n1ccc(=O)[nH]c1=O	0.649%	–
Cc1n[nH]c(=O)c2c(NC(=O)CSc3cc(Cl)ccc3Cl)oc(C)c12	2.7%	–
Cc1[nH]c2ccccc2c1C(=O)C(C)Sc1nnc(C2CC2)o1 (configuration not stated)	-0.654%	–
CC1CN(C(=S)SCC(=O)c2ccccc2)CC(C)O1 (configuration not stated)	0.428%	–
CC(C)(C)C(=O)OCc1nc(-c2ccc(O)c(O)c2)cs1	-3.2%	–
COc1ccc(-c2nnc3ccc(SCc4ccccc4)nn23)cc1	2.4%	–
O=C(Nc1nnc(C2CC2)s1)c1cc(Cl)sc1Cl	24.6%	–
COc1ccccc1N1CCN(C(=O)C2Cc3ccccc3CN2C(=O)c2ccco2)CC1 (configuration not stated)	-3.03%	–
Cc1ccc(Cc2nc(-c3cccc(C)c3)no2)cc1	–	2.82 µM (active)
Fc1ccc2nc(N3CCCCC3)sc2c1	–	3.55 µM (active)
O=C(NC(Nc1nc2ccc([N+](=O)[O-])cc2s1)(C(F)(F)F)C(F)(F)F)c1ccccc1	-37.5%	–
CCOc1ccc(NC(=O)CN(C)C(=O)Cn2c(=O)cnc3ccccc32)cc1OCC	-0.76%	–
O=C(OCc1ccc([N+](=O)[O-])cc1)c1ccccn1	1.88%	–
COc1cccc(NC(=O)CN(C)C(=O)CSC(=S)N2CCCC2)c1	-0.0559%	–
CCOc1ccc(-c2nnc(-c3ccco3)o2)cc1	–	0.631 µM (active)
CCCCn1nc(C(=O)Nc2cccc(C(=O)NC3CC3)c2)c2ccccc2c1=O	-1.73%	–
COc1ccc(CNC(=O)c2ccc(Br)s2)cc1OC	1.64%	–
CCn1ccnc1CN(C)C(=O)c1cc(COc2ccc(-n3cncn3)cc2)on1	3.54%	–
